An excerpt weighted towards active compounds, which were near 4% of everything screened.
TRHR agonist – activates the human TRH receptor | TRHR cells, calcium flux fluo-8, FDSS agonist mode | activation, % at 2 µM | 360,000 tested, 0.18% active; further: 0% is about no effect
Target sequence (P34981 whole entry, looked up): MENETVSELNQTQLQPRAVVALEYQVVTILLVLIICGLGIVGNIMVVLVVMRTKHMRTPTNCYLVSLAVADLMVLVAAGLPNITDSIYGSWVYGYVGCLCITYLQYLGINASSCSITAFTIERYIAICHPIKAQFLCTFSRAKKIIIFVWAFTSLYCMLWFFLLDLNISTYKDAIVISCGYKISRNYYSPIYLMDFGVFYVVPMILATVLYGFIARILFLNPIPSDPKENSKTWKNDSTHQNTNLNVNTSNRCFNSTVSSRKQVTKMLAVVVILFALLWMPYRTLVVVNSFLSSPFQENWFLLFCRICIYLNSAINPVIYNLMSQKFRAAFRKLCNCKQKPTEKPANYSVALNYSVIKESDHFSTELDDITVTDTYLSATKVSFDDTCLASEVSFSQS
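In this calcium-flux screen, cells bearing human TRHR are dye-loaded with fluo-8, baselined for 10 cycles, then exposed to library compounds; positive kinetic calcium responses during the agonist phase mark hits, with TRH as control.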
Glioma ERSR ind – induces the endoplasmic reticulum stress response in human glioma cells; U87-MG GRP78 promoter luciferase reporter, 16 h; Potency, µM, without a hit: top-dose activation, most hits filed as activators; 420,000 tested, 0.02% active; AID 602332; active means well fitted activation curve with a large enough effect; further: potency means the concentration at half of the fitted maximal effect; series mostly up to about 76 µM; % of control where 0% means no effect; nearly all actives have a fitted effect of over 35% in size
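ERSR induction read as luciferase luminescence (Bright-Glo, 10 min at room temperature) in stably transfected human U87-MG glioma cells exposed to compounds for 16 h, using GRP78 as sensor.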
D1 ag – human D1 receptor agonism; P21728; HEK293 T-REx D1 cells, calcium flux, agonist mode; activation, % at 2 µM; 360,000 tested, 1% active; AID 504660; further: 0% is about no effect
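Tetracycline-induced HEK293 TREx D1 cells, force-coupled to calcium signalling, were dye-loaded with a no-wash calcium kit. Compound was pin-added after a 10 s baseline. Fluorescence was read kinetically at 1 cycle/s for 180 s, with calcium rises flagged as agonism.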
D1 PAM – potentiators of human D1 dopamine receptor | P21728 | HEK293 TREx D1 cells, calcium flux, dopamine EC20 potentiation | potentiation, % at 10 µM | 360,000 tested, 0.036% active | AID 504651; in the data active means potentiation above about 30%; further: 0% is about no effect
D1 antagonist – blocks dopamine activation of the human D1 receptor | P21728 | activity change, negative = inhibition, % at 10 µM | HEK293 TREx D1 cells, calcium flux, dopamine EC80; hits give low values | AID 504652 | 360,000 tested, 3.2% active; in the data active means activity change below about -30%; further: on the % scale 0 is the no-effect control and ±100 the full control effect
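Tetracycline-induced HEK293 T-REx cells with force-coupled D1 receptor were loaded with a no-wash calcium dye. Compound was added after a 10 s baseline and read kinetically for 180 s; EC80 dopamine was then added and calcium flux followed another 180 s.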
TRHR PAM – TRH receptor (human) allosteric enhancement | P34981 | TRHR cells, fluo-8 calcium fluorescence, EC20 TRH enhancement | enhancement, % at 2 µM | 360,000 tested, 0.66% active; in the data active means enhancement above about 30%; further: 0% is about no effect
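Enhancer read-out: after compound pinning and an initial kinetic agonist-mode read, an EC20 of TRH (10 nM final) was injected and fluo-8 calcium signal (Ex 480/Em 530) followed at 1 s/cycle for 100 cycles in TRHR-expressing cells.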
Starred values were filed as active, the others as inactive. Unless noted, no stated cut-off is given here; in the data, active means activation above about 30%; inactive means the rest.

Results for CC(C)(C)n1nc2c(c1NC(=O)c1ccccc1)CS(=O)(=O)C2 ?
TRHR agonist: 1; Glioma ERSR ind: -4%; D1 ag: 0; D1 PAM: -15; D1 antagonist: -41*; TRHR PAM: -5

Results for O=C(NCc1ccccn1)c1ccc2c(=O)n(CCc3ccccc3)c(=O)[nH]c2c1 ?
TRHR agonist: 0; Glioma ERSR ind: 3%; D1 ag: 9; D1 PAM: -10; D1 antagonist: -54*; TRHR PAM: -5

How did CCOc1ccccc1CN1CCN(Cc2cc(=O)c3ccccc3[nH]2)CC1CCO (configuration not stated) do in these assays?
TRHR agonist: 0; Glioma ERSR ind: -2%; D1 ag: -1; D1 PAM: -5; D1 antagonist: -36*; TRHR PAM: 5

What do the screens show for `O=C(COC(=O)/C=C/c1ccc2ccccc2n1)NNC(=O)c1ccc([N+](=O)[O-])cc1`?
TRHR agonist: -1; Glioma ERSR ind: 0%; D1 ag: 0; D1 PAM: 0; D1 antagonist: 3; TRHR PAM: -1

What do the screens show for `Fc1cccc(CSc2ccc(-c3ccc4c(c3)OCO4)nn2)c1`?
TRHR agonist: 2; Glioma ERSR ind: 3%; D1 ag: 6; D1 PAM: -5; D1 antagonist: 5; TRHR PAM: 1

What do the screens show for `S=C(NCCCc1cnc[nH]1)NCCCN(Cc1ccc(Cl)cc1)c1ccc(Br)cc1`?
Glioma ERSR ind: -12%

What do the screens show for `Cc1cc2c(OCC(O)CNC3CCCCC3)cccc2[nH]1` (configuration not stated)?
TRHR agonist: 0; Glioma ERSR ind: 0%; D1 ag: 3; D1 PAM: 0; D1 antagonist: -8; TRHR PAM: 5

Results for COc1ccc(C(=O)c2cc3c(cc2[N+](=O)[O-])OCCO3)cc1 ?
TRHR agonist: 0; Glioma ERSR ind: 2%; D1 ag: -1; D1 PAM: 1; D1 antagonist: -32*; TRHR PAM: -2

Results for O=[N+]([O-])c1ccc(OC/C=C2\Oc3ccc([N+](=O)[O-])cc3C2N2CCOCC2)cc1 (configuration not stated) ?
TRHR agonist: 0; Glioma ERSR ind: -7%; D1 ag: 3; D1 PAM: -3; D1 antagonist: -69*; TRHR PAM: -6

Results for COc1ccc(C(N)c2nccc3cc(OC)c(OC)cc23)cc1OC (configuration not stated) ?
TRHR agonist: 0; Glioma ERSR ind: -3%; D1 ag: 10; D1 PAM: -2; D1 antagonist: -20; TRHR PAM: 5

How did Cc1ccc(C)c(S(=O)(=O)N2CCN(C(=O)CSc3ccccc3F)CC2)c1 do in these assays?
TRHR agonist: 2; Glioma ERSR ind: -4%; D1 ag: 31*; D1 PAM: -8; D1 antagonist: -27; TRHR PAM: 6

Results for CN(C)c1ccc(C(CNS(=O)(=O)c2ccc(F)cc2)N2CCCC2)cc1 (configuration not stated) ?
TRHR agonist: -1; Glioma ERSR ind: 0%; D1 ag: 59*; D1 PAM: 6; D1 antagonist: 7; TRHR PAM: -1

What do the screens show for `CCOc1ccc2[nH]c(=O)c(CN(Cc3ccco3)Cc3nnnn3Cc3ccccc3)cc2c1`?
TRHR agonist: -1; Glioma ERSR ind: -2%; D1 ag: 0; D1 PAM: -9; D1 antagonist: -44*; TRHR PAM: 4

What do the screens show for `S=c1[nH]c(-c2ccccc2)cn1/N=C/c1cccc2ccccc12`?
TRHR agonist: 1; Glioma ERSR ind: 1%; D1 ag: 6; D1 PAM: 2; D1 antagonist: -2; TRHR PAM: 34*

How did Cc1ccc(NC(=O)Cc2ccc([N+](=O)[O-])cc2)c(Br)c1 do in these assays?
TRHR agonist: -2; Glioma ERSR ind: -3%; D1 ag: 16; D1 PAM: -3; D1 antagonist: -45*; TRHR PAM: -4

What do the screens show for `COc1ccc(CN2CCN(C(=O)c3cccnc3)CC2)cc1Br`?
TRHR agonist: 0; Glioma ERSR ind: -3%; D1 ag: 1; D1 PAM: -5; D1 antagonist: -34*; TRHR PAM: -3

Results for Cn1cc(Br)c(-c2cccc(NC(=O)CCC(=O)O)c2)n1 ?
TRHR agonist: 0; Glioma ERSR ind: -2%; D1 ag: 1; D1 PAM: -4; D1 antagonist: -37*; TRHR PAM: -5

Results for COc1ccc(NC(=O)C2CCCN(c3nccc(C)n3)C2)cc1 (configuration not stated) ?
TRHR agonist: 0; Glioma ERSR ind: -4%; D1 ag: 1; D1 PAM: -3; D1 antagonist: -17; TRHR PAM: 3

Results for CSc1nc(C)c(CCOCc2ccc(F)cc2)c(=O)[nH]1 ?
TRHR agonist: 0; Glioma ERSR ind: -4%; D1 ag: -1; D1 PAM: 2; D1 antagonist: 0; TRHR PAM: -1

How did CCOc1ccccc1CN1CCCC(CNS(=O)(=O)c2ccc(OC)cc2)C1 (configuration not stated) do in these assays?
TRHR agonist: 1; Glioma ERSR ind: -6%; D1 ag: 21; D1 PAM: -2; D1 antagonist: -24; TRHR PAM: 11

Results for COCCCNC(=S)Nc1cc2oc3ccccc3c2cc1OC ?
TRHR agonist: 0; Glioma ERSR ind: 2%; D1 ag: 5; D1 PAM: -1; D1 antagonist: -14; TRHR PAM: -1

What do the screens show for `Cn1c(-c2ccc(F)cc2)cnc1NCc1cccc(F)c1`?
TRHR agonist: 0; Glioma ERSR ind: -1%; D1 ag: 1; D1 PAM: -12; D1 antagonist: -10; TRHR PAM: 4

Results for C=CCn1c(=O)c(C(=O)OCC)c(O)c2ccccc21 ?
TRHR agonist: 0; Glioma ERSR ind: -2%; D1 ag: 2; D1 PAM: 4; D1 antagonist: 3; TRHR PAM: 6

What do the screens show for `C[C@@H](C(=O)NCc1c(F)cccc1Cl)N1C(=O)N2CCc3c([nH]c4ccccc34)[C@@]2(C)C1=O`?
TRHR agonist: 1; Glioma ERSR ind: -3%; D1 ag: -1; D1 PAM: -2; D1 antagonist: 5; TRHR PAM: -3

Results for O=c1c2ccccc2oc2nc(-c3ccco3)n(-c3ccccc3)c(=O)c12 ?
TRHR agonist: 0; Glioma ERSR ind: 3%; D1 ag: 5; D1 PAM: -6; D1 antagonist: 8; TRHR PAM: 2

What do the screens show for `Cn1c(CN2CCOCC2)nnc1SCC(=O)Nc1cc(Cl)ccc1Cl`?
TRHR agonist: -1; Glioma ERSR ind: -2%; D1 ag: 2; D1 PAM: -6; D1 antagonist: -11; TRHR PAM: 13

How did CC(=O)Nc1ccc(Sc2ncccc2C(=O)Nc2ccc(F)cc2)cn1 do in these assays?
TRHR agonist: 28; Glioma ERSR ind: inconclusive; D1 ag: 99*; D1 PAM: 2; D1 antagonist: 3; TRHR PAM: 4

How did CC1CCN(C(=O)c2ccc(S(=O)(=O)N3CCOCC3)cc2)CC1 do in these assays?
TRHR agonist: 1; Glioma ERSR ind: -3%; D1 ag: 1; D1 PAM: -1; D1 antagonist: 24; TRHR PAM: -6
